Source: PubChem BioAssay (National Center for Advancing Translational Sciences (NCATS))
Only some compounds are listed: those with a hit (about 9% of all), similar ones and a draw of the others.
PLK1 PBD inh = inhibitors of human PLK1 polo-box domain binding; 360,000 compounds, 2.8% hits; P53350; Potency, µM, for the others: max response, negative = inhibition, actives largely listed as inhibitors; Plk1 PBD binding of FITC phosphopeptide, fluorescence polarization; also: potency is read from the fitted curve at half-maximal effect; series mostly up to about 57 µM; % is scaled to controls: 0 for no effect and ±100 for the full control effect; nearly all actives have a fitted effect of over 65% in size
G9a inh-1 = inhibitors of human histone lysine methyltransferase G9a. G9a H3K9 monomethylation, AlphaScreen, 2 h. Potency, µM (highest dose often 102 µM), without a hit: at the top dose activity, negative = inhibition, hits mostly inhibitors. 350,000 compounds, 8.8% hits; also: potency is read from the fitted curve at half-maximal effect; % is scaled to controls: 0 for no effect and ±100 for the full control effect; nearly all actives have a fitted effect of over 75% in size
Target sequence (Q96KQ7 913-1193 limits assumed): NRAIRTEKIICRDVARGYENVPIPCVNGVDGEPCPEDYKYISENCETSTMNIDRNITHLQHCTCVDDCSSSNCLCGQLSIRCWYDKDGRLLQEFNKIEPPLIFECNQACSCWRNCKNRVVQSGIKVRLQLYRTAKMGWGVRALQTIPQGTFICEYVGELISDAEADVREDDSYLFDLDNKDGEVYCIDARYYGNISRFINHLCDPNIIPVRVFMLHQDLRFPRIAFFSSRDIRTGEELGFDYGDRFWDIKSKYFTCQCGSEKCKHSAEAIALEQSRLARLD
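Step 1: enzyme (final 20 nM) with compound, 15 min RT. Step 2: substrate peptide 500 nM and SAM 20 uM, 2 h RT. Step 3: anti-H3K9me1 antibody and AlphaScreen beads, 10 min, then plate read.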
JMJD2A Tudor = blocks the human JMJD2A Tudor domain. AlphaScreen JMJD2A-Tudor / H3K4me3 peptide binding. Potency, µM (titrated, usually from 114 µM), for the others: at the top dose activity change, negative = inhibition, most hits filed as inhibitors. AID 504339. 390,000 compounds, 4.4% hits. O75164; also: potency is read from the fitted curve at half-maximal effect; % is scaled to controls: 0 for no effect and ±100 for the full control effect; nearly all actives have a fitted effect of over 50% in size
ALOX12 inh = inhibitors of human 12S-lipoxygenase ALOX12 | purified 12hLO, xylenol orange hydroperoxide absorbance | 580,000 compounds, 1.1% hits | Potency, µM (highest dose often 108 µM), inactives show top-dose activity change, negative = inhibition, most hits filed as inhibitors | P18054 | AID 1671190; also: potency is read from the fitted curve at half-maximal effect; % is scaled to controls: 0 for no effect and ±100 for the full control effect
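Purified human 12hLO (150 nM final) in 25 mM Hepes, 0.01% Triton X-100, pH 7.0 was preincubated 15 min at room temperature with compound. Then 40 uM arachidonic acid was added, 30 min. Hydroperoxide was read by Fe-XO absorbance ratio 573/405 nm.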
BAZ2B inh = inhibitors of human BAZ2B bromodomain. Q9UIF8. AlphaScreen BAZ2B-H3K14Ac peptide displacement. Potency, µM (doses to about 114 µM), for the others: at the top dose activity change, negative = inhibition, usual class: inhibitors. 360,000 compounds, 4.4% hits; also: potency is read from the fitted curve at half-maximal effect; % is scaled to controls: 0 for no effect and ±100 for the full control effect; nearly all actives have a fitted effect of over 60% in size
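Complex of BAZ2B and biotin-H3K14Ac (50 nM apiece) forms over 30 min at RT, then faces library compounds up to 110 uM for another 30 min; AlphaScreen beads added, 20 min dark incubation, luminescence read.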
HP1b chromo inh = HP1-beta chromodomain-methylated histone interaction inhibition; P83916; AlphaScreen HP1-beta / biotin-H3K9me3 peptide binding; Potency, µM (highest dose often 114 µM), for the others: at the top dose activity change, negative = inhibition, most hits filed as inhibitors; 390,000 compounds, 0.56% hits; AID 540317; also: potency is read from the fitted curve at half-maximal effect; nearly all actives have a fitted effect of over 70% in size
Target sequence (P83916 whole entry, looked up): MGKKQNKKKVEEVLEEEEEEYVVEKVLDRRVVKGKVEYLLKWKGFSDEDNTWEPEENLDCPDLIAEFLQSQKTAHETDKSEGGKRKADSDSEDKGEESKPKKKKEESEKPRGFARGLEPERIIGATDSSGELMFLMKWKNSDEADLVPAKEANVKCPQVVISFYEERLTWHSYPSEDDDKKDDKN
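Compound inhibition of the preformed complex between 50 nM HP1-beta and 50 nM biotinylated H3K9me3 peptide was read by AlphaScreen. Buffer was PBS pH 7.4 with 0.01% Tween-20. Incubations ran 30 min at room temperature, with 10 ug/mL donor/acceptor beads.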
JMJD2E confirm = JMJD2E (human) demethylase inhibition, confirmation | Potency, µM (doses to about 56.8 µM), without a hit: top-dose activity change, negative = inhibition, usual class: inhibitors | shares compounds with JMJD2A Tudor | 140 compounds, 93% hits | Recombinant JMJD2E, FDH-coupled NADH fluorescence (FDH is formaldehyde dehydrogenase)
FDH counter = counter-screen for JMJD2E inhibitors: Pseudomonas putida formaldehyde dehydrogenase. Potency, µM (top dose mostly 56.7 µM), for inactives: at the top dose activity, negative = inhibition, actives largely listed as inhibitors. AID 2680. shares compounds with JMJD2A Tudor. 140 compounds, 10% hits. FDH enzyme assay, NADH fluorescence kinetic
G9a inh-2 = inhibits human G9a histone lysine methyltransferase, hit confirmation. Potency, µM, most hits filed as inhibitors. G9a H3K9 monomethylation, AlphaScreen, 2 h. shares compounds with JMJD2A Tudor. 370 compounds, 89% hits; also: potency is read from the fitted curve at half-maximal effect; nearly all actives have a fitted effect of over 65% in size
RGS4 confirm = inhibits human RGS4, hit validation | shares compounds with JMJD2A Tudor | RGS4 GAP activity, Transcreener GDP fluorescence polarization | Potency, µM, usual class: inhibitors | 25 compounds, 80% hits | AID 602388
* marks the source's active call; other numbers are inactive results; [ ] = another dose, or the depositor's remark. Calls follow the shape of the dose curve; as a rule, active = well fitted curve in the direction sought with a large enough effect; inconclusive = small, poorly fitted or top-dose-only effect, or another doubt; inactive = no such curve, though single readings can be large; an effect the other way counts as inactive or inconclusive.

O=C(CC1Sc2ncnn2C1=O)Nc1ccc(Br)cc1 (stereo not drawn) was read as PLK1 PBD inh -28.8%, G9a inh-1 2µM*, JMJD2A Tudor 25.1µM*, ALOX12 inh -19.0%[57.4 µM], BAZ2B inh -2.3%, HP1b chromo inh inconclusive, JMJD2E confirm 3.98µM*, FDH counter 0.282µM* and G9a inh-2 0.178*.
Screening COc1cccc(CN2CCN(C(=O)c3cc(-c4cccnc4)nc4ccc(C)cc34)CC2)c1 returned PLK1 PBD inh -1.4%, G9a inh-1 18.9%[59 µM], JMJD2A Tudor -21.1%, ALOX12 inh 0.0%, BAZ2B inh inconclusive and HP1b chromo inh 7.5%.
Screening Cc1ccccc1-c1n[nH]c(=S)n1Cc1ccccc1 returned PLK1 PBD inh -25.0%, JMJD2A Tudor inconclusive, ALOX12 inh inconclusive, BAZ2B inh -16.4% and HP1b chromo inh 16.8%.
`Cc1ccc(-c2nc3ccccn3c2Nc2ccc3c(c2)OCO3)o1` gave G9a inh-1 7.94µM*, JMJD2A Tudor 50.1µM*, ALOX12 inh inconclusive, BAZ2B inh 35.5µM*, HP1b chromo inh inconclusive and RGS4 confirm inconclusive.
Screening COc1ccc(N2CCN(c3nc4ccccc4nc3NS(=O)(=O)c3ccccc3)CC2)cc1 returned PLK1 PBD inh -25.0%, G9a inh-1 inconclusive, JMJD2A Tudor 50.1µM*, ALOX12 inh 0.0%, BAZ2B inh 50.1µM*, HP1b chromo inh inconclusive and G9a inh-2 7.94*.
`CC(=O)C1=C(C)NC(SCC(=O)c2ccc(Cl)c(Cl)c2)=C(C#N)C1c1ccco1` (stereo not drawn) gave PLK1 PBD inh 1.6%, G9a inh-1 inconclusive, JMJD2A Tudor inconclusive, ALOX12 inh inconclusive and HP1b chromo inh 18.7%.
For CC(C)c1ccc(Nc2c(-c3ccco3)nc3ccccn23)cc1 the results were G9a inh-1 inconclusive, JMJD2A Tudor inconclusive, ALOX12 inh inconclusive, BAZ2B inh inconclusive, HP1b chromo inh -8.8% and RGS4 confirm inconclusive.
`CCOc1cc(N2CCOCC2)c(OCC)cc1NC(=O)Cn1nc(C)c([N+](=O)[O-])c1C` gave PLK1 PBD inh 5.4%, G9a inh-1 -8.2%, JMJD2A Tudor -10.5%, ALOX12 inh -15.4%, BAZ2B inh 13.2% and HP1b chromo inh 50.9%.
Screening CCS(=O)(=O)c1nn2c(N)c(/C=C3/C=CC(=O)C(OC)=C3)c(=O)nc2s1 returned PLK1 PBD inh 63.0%, G9a inh-1 inconclusive, JMJD2A Tudor -19.9%, ALOX12 inh -26.8%, BAZ2B inh -7.0% and HP1b chromo inh 12.4%.
COc1ccc(CN2CCc3ccccc3C2)cc1Br was read as PLK1 PBD inh -7.1%, G9a inh-1 2.24µM*, JMJD2A Tudor 28.2µM*, ALOX12 inh 0.0%, BAZ2B inh 50.1µM*, HP1b chromo inh -26.6% and G9a inh-2 11.2*.
`COc1ccc(S(=O)(=O)Oc2cccc(/C=N/N=C3/NC(=O)C(CC(=O)O)S3)c2)cc1` (stereo not drawn) gave PLK1 PBD inh -6.1%, JMJD2A Tudor 11.7%, ALOX12 inh 10.4%, BAZ2B inh inconclusive and HP1b chromo inh 44.9%.
